# According to the supplement of paper PMC6555819:
# Experiments:
# Test in all cases: PBM binding z-score (relative to random genomic background probes); higher = stronger binding; sequences stand for … in GC…GCGATTGACAGCGTAGAATGAAGG
# [1] = test system: PPARg:RXRa DBDmut IVT, anti-RXR (DBD mutation: RXRa K156A/R161A, NR concentration 270 nM, RXRa partner concentration 90 nM)
# Outline: (§1)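 Each nuclear receptor dimer, without ligand, was incubated for 1 h on custom Agilent 4×180K protein-binding microarrays. Binding was detected with antibodies against each partner (one per run), and scanned fluorescence was regression-normalized. The binding z-scores are referenced to random human genomic background probes.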
# [2] = test system: PPARg:RXRa IVT, anti-PPARg (NR concentration 270 nM, RXRa partner concentration 90 nM)
# Outline: as §1
# [3] = test system: PPARg DBDmut:RXRa IVT, anti-PPARg (DBD mutation: PPARg1 K132A/R137A, NR concentration 270 nM, RXRa partner concentration 90 nM)
# Outline: as §1
# [4] = test system: PPARg DBDmut IVT, anti-PPARg (DBD mutation: PPARg1 K132A/R137A, NR concentration 270 nM)
# Outline: as §1
# [5] = test system: PPARg homodimer (NR concentration 180 nM)
# Outline: as §1
# [6] = test system: PXR:RXRa (NR concentration 270 nM, RXRa partner concentration 90 nM)
# Outline: as §1
# [7] = test system: PXR homodimer (NR concentration 270 nM)
# Outline: as §1
# [8] = test system: RARa:RXR (NR concentration 270 nM, RXRa partner concentration 90 nM)
# Outline: as §1
# [9] = test system: RARa homodimer (NR concentration 270 nM)
# Outline: as §1
# [10] = test system: RARb:RXRa (NR concentration 270 nM, RXRa partner concentration 90 nM)
# Outline: as §1
Sequence,PBM binding z-score [1],PBM binding z-score [2],PBM binding z-score [3],PBM binding z-score [4],PBM binding z-score [5],PBM binding z-score [6],PBM binding z-score [7],PBM binding z-score [8],PBM binding z-score [9],PBM binding z-score [10]
GCTTGTAGATCAAGGGTAAGAAAGACTAAGCTAA,1.15,1.03,-0.364,-0.778,0.0991,-0.426,-0.45,-0.346,-0.786,-0.0761
GCTAGTTGGTCAGTAAAAAGTCACACACCGGTCG,0.793,0.0874,0.0294,0.69,0.862,0.0868,-0.328,0.255,0.758,0.863
GTTGCTAGGTCAGGTTGGTCAGCTAACGGGTACG,2.88,3.16,0.283,-0.614,1.29,0.651,0.178,0.933,0.798,3.4
GCTAGTTGGTCAGTAAAAGGTCAGACACCGGTCG,0.754,1.67,-0.192,0.136,3.21,3.35,0.554,4.17,0.966,3.71
GCTAGTTGGTCAGTAAAAGCTCACACACCGGTCG,0.623,-0.0359,-1.02,-0.165,-0.00408,-0.622,-0.0329,-0.419,0.154,0.596
TAGCCTAGGTCACTGGGCCAGTATAGTACGCATC,3.48,5.27,1.2,0.865,0.976,1.32,-0.648,1.93,-0.15,3.91
GCGACTGGAGCAAAGCAGGTTACCATAAGGTTGG,1.03,0.463,-1.39,-1.59,0.00968,-0.101,-0.667,0.372,-0.65,-0.192
TCTTGCAGATCAAAGGTTAAGAAAGCCGAAGCCT,0.914,2.37,0.0487,-1.09,0.464,1.72,-0.464,2.7,-0.444,1.7
ATCTCTAGGTAAAGTTCAGAGAAAGATCGATAGA,2.15,2.79,1.18,0.787,2.17,2.04,1.86,1.25,1.48,2.51
TCTGCTAGGTAAACGATGGTCAGCTAATCTGCTA,1.06,0.192,-0.37,-0.397,-1.72,-0.369,-0.821,-0.233,-1.63,-0.0745
TTACCAAGGTGAGCAGAGGTCGTTGATCCAACTC,0.947,2.49,-0.426,-0.173,0.497,4.23,-0.112,2.23,-0.99,1.99
GCATATAGGTAATACAAGGGGAAAGTCCGATTGT,4.01,2.14,0.831,0.956,0.379,-0.118,0.0351,0.489,0.339,-0.122
ATATGTAGGTTACATCCGGGTCGTTCAGGCTATG,7.59,7.22,2.21,1.61,1.23,1.64,0.721,1.35,0.787,1.49
AGAACGAGGGCAACGAGTTGATAGCACGGGTGGC,3.47,3.2,0.361,-0.0508,-0.253,1.49,3.88,0.217,-0.868,2.23
ATATGTAGGTTAAGGGTCACTCAGGTTGGTTCGC,7.97,8.15,1.94,2.59,3.56,5.09,1.94,6.1,2.24,3.95
TAGCCTAGGTCAGATCGGGCCAGAATACGCTATA,0.095,1.57,-0.542,-0.739,0.124,0.946,-0.549,1.87,-0.627,2.93
TATACAGGGTCAATGGCCAGAGTACGAATGTCGA,1.79,3.99,1.48,1.03,1.97,3.23,0.633,3.75,0.771,4.05
TGTCAAAGTTTAAAGGTAACGTAAGTATCCACAC,-0.319,2.73,0.942,1.54,0.899,1.7,0.39,2.12,0.576,2.46
TGAATGAGGTTAAAGATCCGGGAACGTGGCGTCG,2.22,2.41,0.774,0.25,0.436,1.11,-0.152,1.84,-0.669,1.72
AGTAAAAGTTCAGGACGAGGTAACGTAAAGCACG,-0.481,0.814,0.943,1.31,1.74,2.71,1.45,2.39,0.986,3.85
CGTCCAAGATCAATGCTAGGTCAGTGAAAGCATT,0.0283,0.44,-0.261,0.071,0.835,0.204,0.467,0.725,0.103,1.7
CGTCCAAGGTCATAGAAGGTCAGTGAAGACAGAT,3.2,4.17,0.653,0.867,2.94,6.39,3.15,5.72,1.77,5.41
CGAACAAGGGCATGAGTTGATAGCAAATGCCGAT,1.66,0.813,-0.522,-0.153,0.0917,-0.0332,-0.184,-0.0493,0.0122,2.02
TCATAGAGGTAAAGGTGAAAGTCGAACGATATGA,2.03,3.05,0.77,0.323,0.369,1.15,-0.365,2.03,0.137,2.19
